Screen size: about 52,000 compounds; about 1,700 (3.3%) were called active. This is one part of a sample in which actives are shown more often than they occur. Unmarked numbers belong to inactive results. Cut-off read from the data, not from the text of the source: active = survival mostly below about 52% (no sharp cut-off); inactive = mostly above about 56%.
Each compound was assayed on Wild type (assay: growth inhibition of S. aureus wild type versus tarO mutant, primary screen, teichoic acid synthesis inhibitors, RN4220, OD600 (AID 463173)). Conditions: S. aureus RN4220 wild type/DeltatarO growth, OD600, 18 h, hits give low values, screened at 18.75 µg/mL (by protocol).
With `Nc1nc2nc(-c3ccccc3)cc(=O)n2[nH]1` the survival was 59%. With `CCCN(CCC)c1nc(-c2ccccc2F)nc2ccccc12` the survival was 1% (active). `CCC(C(=O)OCc1cc(=O)n2nc(CCOC)sc2n1)c1ccccc1` (centres undefined) gave a survival of 136%. For `COc1ccccc1OCc1ccc(C(=O)NCc2ccncc2)o1`, the survival was 116%. With `CC(C)c1ccc(OC(=O)c2cc(-c3ccccc3)on2)cc1` the survival was 106%. `Cc1c(C(=O)Nc2ccccc2Br)oc2ccc(S(=O)(=O)N3CCCCCC3)cc12` showed a survival of 83%. `COc1cc(C2c3c(oc4ccc(C)cc4c3=O)C(=O)N2Cc2ccc(F)cc2)ccc1O` (centres undefined) was tested, and the survival was 83%. Work on `CCC(CC)C(=O)N1CCN(Cc2ccccc2)CC1` yielded a survival of 108%. `Cc1ccc(C)c(NC(=O)CCOc2ccccc2)c1` gave a survival of 94%. For `COc1cccc(/C=N/NC(=O)COc2c(C)cccc2C)c1O`, the survival was 113%. For `CS(=O)(=O)Nc1ccc2c(c1)OCO2`, the survival was 94%. With `Cc1ccc(C)c(NC(c2ccccc2)c2nnc(-c3ccccc3F)o2)c1` (centres undefined) the survival was 5% (active). In the case of `Cc1cc(C)cc(NC(=O)Cn2nnc(C(=O)NCc3ccccc3Cl)c2N)c1`, the survival is reported as 77%. `CCc1ccccc1NC(=O)c1noc2c1CC(C(C)(C)C)CC2` (centres undefined) was tested, and the survival was -11% (active). `COc1cc(NS(=O)(=O)c2cc3c(cc2C)n(C)c(=O)c(=O)n3C)cc(OC)c1` was tested, and the survival was 54%. For `CC(C)(C)C(=O)Nc1nnc2n1CCS2`, the survival was 77%. With `COc1ccc(OCCCn2c(C)nc3cc(C)c(C)cc32)cc1` the survival was 67%. Compound `COC(=O)c1sccc1S(=O)(=O)N(CC(=O)Nc1cc(F)ccc1F)c1ccc(C)c(C)c1` has a survival of 133%. With `Cc1ccccc1OCC(=O)Nc1sc2c(c1C(=O)OC(C)C)CCCC2` the survival was 69%. `COc1ccc(NCc2cc3cc4c(cc3n(CC(=O)Nc3cc(C)cc(C)c3)c2=O)OCO4)cc1` showed a survival of 60%. For `Cc1cccc(OCC(=O)N2CCC(c3nc4ccccc4o3)CC2)c1C`, the survival was 72%. Work on `Cc1ccc(NC(=O)c2ccc(CN3CC(=O)N4CCCCC4C3=O)cc2)cc1C` (centres undefined) yielded a survival of 73%. For `COc1cccc(NC(=O)CCc2nc3c(C)nn(-c4ccc(C)cc4)c3n(C)c2=O)c1`, the survival was 72%. Work on `Cc1ccc(C)c(Nc2nc(-c3ccccc3)c3cc(Br)ccc3n2)c1` yielded a survival of 42%. `COc1ccc2c(c1)c(CC(=O)Nc1cccc(F)c1C)c(C)n2C(=O)c1ccc(Cl)cc1` gave a survival of 152%. Work on `O=C(NC1CC(=O)N(c2ccc(Cl)cc2)C1)c1ccc(S(=O)(=O)N2CCCC2)cc1` (centres undefined) yielded a survival of 127%. Work on `CC(C)(C)OC(=O)N1CCC(c2nnc(SCc3ccccc3F)o2)CC1` yielded a survival of 73%. In the case of `CCOC(=O)C1CCN(C(=O)c2cc3sc(C)cc3n2C)CC1`, the survival is reported as 89%. `CC1Cc2cc(S(=O)(=O)N(C)c3ccc(Br)cc3)ccc2N1C(=O)C1CC1` (centres undefined) was tested, and the survival was 106%. With `Cc1ccc(-c2nc(CN(C)C)cc(CN(C)C)c2O)cc1` the survival was 121%. Compound `COc1ccc(C(=O)NCc2ccc3c(c2)CCN3C(=O)c2ccccc2)cc1` has a survival of 82%. For `Cc1nc2nc(NC(=O)c3ccc(Cl)cc3)[nH]n2c(=O)c1Cc1ccccc1`, the survival was 93%. `CCc1ccccc1NC(=O)c1cc(S(=O)(=O)N2CCCC2)cn1C` was tested, and the survival was 84%. For `Cc1ccc(N2CCN(S(=O)(=O)c3nnc(NC(=O)c4ccc(C(C)C)cc4)s3)CC2)cc1`, the survival was 82%. Work on `COCCCNC(=O)c1cc2cc(S(=O)(=O)N3CCCCC3)ccc2n1C` yielded a survival of 73%. `CCOc1ccc(NC(=O)C2CCN(S(=O)(=O)c3c(C)noc3/C=C/c3ccco3)CC2)cc1` showed a survival of 73%. Work on `Cc1cccc2c1-c1sc(C(=O)N(C)c3cccc(C(F)(F)F)c3)cc1CO2` yielded a survival of 24%. Work on `COc1ccc(NC(=O)C2CCCN(S(=O)(=O)c3c(C)[nH]c(=O)[nH]c3=O)C2)cc1OC` (centres undefined) yielded a survival of 130%. In the case of `COC(=O)c1sc(-c2ccccc2)cc1NC(=O)Nc1ccc(Cl)cc1`, the survival is reported as 4% (active). `CC(C)c1cnc2c(c1SCC(=O)NC(C)(C)C)c(=O)n(C)c(=O)n2C` was tested, and the survival was 80%. With `Cc1cccc(CCn2c(=O)c3ccccc3n(Cc3ccccc3C)c2=O)c1` the survival was 59%. With `Cc1nn(CCC(=O)NCc2ccc(Cl)cc2)c(=O)c2nn(-c3ccccc3)c(C)c12` the survival was -3% (active). In the case of `CC(C)CC(=O)Nc1ccc(C(=O)OCc2cc(=O)n3nc(C(C)C)sc3n2)cc1`, the survival is reported as 138%. For `O=C(NCCCN1CCN(c2ccc(F)cc2)CC1)c1cnn(-c2ccc(F)cc2)c1-n1cccc1`, the survival was 82%. In the case of `Cc1cc2c(cc1S(=O)(=O)NCc1ccc(F)cc1)n(C)c(=O)c(=O)n2C`, the survival is reported as 85%. With `Cc1cccc(Nc2nc3nonc3nc2Nc2cccc(C)c2C)c1C` the survival was 102%. `CCc1ccc(NS(=O)(=O)c2c(-c3ccccc3)csc2C(=O)OC)cc1` gave a survival of 77%. Compound `Cc1cccc(C)c1OC(=O)CSc1nnc(-c2cccs2)o1` has a survival of 83%. With `COc1ccc(OC)c(Nc2nc3ccccc3nc2-n2nc(C)cc2C)c1` the survival was 10% (active). For `CCn1cc2nc(SCc3ccc(F)cc3)n(CCc3ccccc3)c(=O)c2n1`, the survival was 77%. For `CCn1c(SCc2ccccc2)nnc1C1CCCCC1`, the survival was 106%. `O=C(c1ccccc1)N1CCC(c2nc3c(nnn3Cc3ccccc3)c(=O)[nH]2)CC1` was tested, and the survival was 0% (active). Work on `O=C(CS(=O)(=O)c1cccc2nsnc12)NCc1ccccc1Cl` yielded a survival of 136%. Compound `COc1ccc(OCC(=O)Nc2ccc(-c3nc4ncccc4o3)cc2)cc1` has a survival of 119%. `O=C(Nc1noc2ccccc12)c1ccc(F)cc1` gave a survival of 78%. With `CCOc1ccccc1NS(=O)(=O)c1c(C(=O)OC)sc2cccc(F)c12` the survival was -3% (active). `CCn1ccc2cc(S(=O)(=O)N3CCCN(C(=O)Nc4ccc(C)cc4Cl)CC3)ccc21` showed a survival of 63%. For `CCOC(=O)c1nc(N2CCN(c3ccc(F)cc3)CC2)c2c(C)noc2n1`, the survival was 14% (active). Compound `CC1CCc2c(sc(NC(=O)CCCOc3ccccc3)c2C(N)=O)C1` (centres undefined) has a survival of 91%. In the case of `CCCCN(C)CCNC(=O)Cn1ncc2c([nH]c3ccccc32)c1=O`, the survival is reported as 0% (active). Compound `Cc1cnc2c(c1SCC(=O)N(C)c1ccccc1)c(=O)n(C)c(=O)n2C` has a survival of 100%. For `NCCC(=O)N1c2ccccc2Sc2ccc(Cl)cc21`, the survival was 104%. In the case of `CC(C)CCNC(=O)CCC(=O)N1Cc2ccccc2Oc2ncccc21`, the survival is reported as 65%. Compound `CCSc1nnc2n(-c3cccc(C)c3)c(=O)c3c4c(sc3n12)CCCC4` has a survival of 81%. Work on `COc1ccc(CNS(=O)(=O)c2cc(Br)cc3c2N(C(C)=O)C(C)C3)cc1` (centres undefined) yielded a survival of 138%. In the case of `CC1CCN(C(=O)CSc2nc(-c3ccc(F)cc3)cc(C(F)(F)F)n2)CC1`, the survival is reported as 11% (active). `CCOC(=O)N1CCC2(CC1)OC(=O)C(C)=C2C(=O)NCc1cccc(OC)c1` showed a survival of 131%. With `Cc1cncn1CCc1nc2c3ccccc3nc(SCC(=O)Nc3cccc(Cl)c3)n2n1` the survival was 80%. Compound `Cc1ccc(CNC(=O)Cc2c(C)c3cc4c(C)coc4cc3oc2=O)cc1` has a survival of 92%. `O=C(NCc1ccco1)c1ccc(COCC(F)(F)C(F)F)cc1` showed a survival of 98%. `COc1ccccc1C(=O)Nc1cc(-c2ccc(C)cc2)no1` was tested, and the survival was 73%. `Cc1nn(-c2ccccc2)c(-n2cccc2)c1C(=O)NCCc1ccc(Cl)cc1` was tested, and the survival was 2% (active). `Cc1ccc(CNC(=O)c2cc(S(=O)(=O)N3CCCCCC3)cn2C)cc1` showed a survival of 81%. Work on `COc1ccc(Cl)cc1NC(=O)C1CCN(c2nnc(C)c3c(C)n(-c4ccccc4)nc23)CC1` yielded a survival of 66%. With `COc1ccc(-c2nc(C)c(CCNC(=O)c3cc(OC)c(OC)c(OC)c3)s2)cc1OC` the survival was 57%. `Cc1cccc(-c2nc(CN3CCCC(C(=O)NCc4ccc(Cl)cc4)C3)c(C)o2)c1` (centres undefined) was tested, and the survival was 2% (active). `Cc1cn(C)c(CC(=O)N2CCN(c3ccc(F)cc3)CC2)c1C(=O)O` showed a survival of 133%. `CCc1ccc(-c2cc(C)no2)cc1S(=O)(=O)NCc1ccco1` was tested, and the survival was 76%. `CC(=O)N1c2c(cc(Br)cc2S(=O)(=O)NCc2ccccc2Cl)CC1C` (centres undefined) was tested, and the survival was 73%. For `CCn1c2ccccc2c2cc(CN3CCN(Cc4ccc(OC)c(OC)c4)CC3)ccc21`, the survival was 14% (active). Compound `Cc1ccc(NC(=O)CSc2nc3nc(C)c(Cc4ccccc4)c(C)n3n2)cc1` has a survival of 47%. `CC(=O)c1ccc(N2CCN(c3ccc(NC(=O)c4ccc(F)cc4)cc3C(=O)O)CC2)cc1` was tested, and the survival was 14% (active). Compound `CCOC(=O)c1c(C)[nH]c(C)c1S(=O)(=O)N1CCC(C(=O)NCc2cccc(C)c2)CC1` has a survival of 76%. `CCOc1ccc2[nH]c(=O)c(-c3nc4cccc(C)n4c3NCc3ccco3)cc2c1` showed a survival of 108%. Work on `NC(=O)C1CCCN1S(=O)(=O)c1ccc(F)cc1` (centres undefined) yielded a survival of 110%. `CCc1cccc(C)c1NC(=O)CN1CCCN(Cc2ccc(C)cc2)S1(=O)=O` was tested, and the survival was 0% (active). `O=C(NCc1ccc(Cl)cc1)C(=O)NCC(c1ccco1)S(=O)(=O)c1cccs1` (centres undefined) gave a survival of 76%. `CCS(=O)(=O)c1nc(S(=O)(=O)c2ccc(C)cc2)c(NC(C)c2ccccc2)s1` (centres undefined) was tested, and the survival was 136%. With `Cc1ccc(-c2nn(CC(=O)NC3CCCCC3)c3c2cnc2ccc(F)cc23)cc1C` the survival was -3% (active). In the case of `CCOc1ccc(-n2nc(CO)c(C(=O)NCC(C)O)n2)cc1` (centres undefined), the survival is reported as 81%. `O=C(CSc1ncc2c(n1)-c1ccccc1N(Cc1ccccc1)S2(=O)=O)Nc1ccccc1` was tested, and the survival was -6% (active). With `C=Cc1ccc(Cn2c(=O)n(CC3CCC(C(=O)NC(C)C)CC3)c(=O)c3sccc32)cc1` (centres undefined) the survival was 81%. In the case of `O=C(O)c1ccccc1NC(=O)N1c2ccccc2Sc2ccccc21`, the survival is reported as 28%. With `CCc1cccc(NC(=O)c2ccc(NC(=O)N3CCSc4ncccc43)cc2)c1` the survival was -3% (active). With `CCCN(C(=O)Cn1c(=O)oc2cc(Cl)ccc21)c1ccc(C(C)C)cc1` the survival was 8% (active). In the case of `Cc1ccccc1C(=O)NC1CCN(CC(=O)NC2CCCCC2)CC1`, the survival is reported as 98%. Compound `Cc1ccc(Cl)cc1N1CCN(S(=O)(=O)c2ccc3c(c2)CC(=O)N3C)CC1` has a survival of 113%. `CCc1ccc(C2=C(C)C(N3CCC(C(=O)NCc4ccccc4)CC3)=NS2(=O)=O)cc1` showed a survival of 67%. Work on `COc1cccc(Cn2c(=O)n(Cc3ccccc3)c(=O)c3c2c2cc(OC)ccc2n3C)c1` yielded a survival of 57%.

— PubChem BioAssay AID463173 (ICCB-Longwood Screening Facility, Harvard Medical School, 2010)
